Calb FLC = affects C. albicans growth with fluconazole; C. albicans CaCi-2 (fluconazole-resistant clinical isolate) + fluconazole, Alamar Blue growth, 48 h; growth inhibition, % (concentration not given with the values); 300,000 tested, 0.57% active; AID 1979;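 active = growth inhibition above about 58% in most replicates, limit read from the data, passing the limit was not always enough; inconclusive = exactly half the replicates above a set limit; inactive = most replicates below a set limit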;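 also: all wells also contain fluconazole at 8 µg/ml as a sub-toxic cotreatment; 0% = median of DMSO wells and 100% = median of geldanamycin control wells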
Beta apoptosis = beta cell apoptosis inhibition; INS-1E cytokine-induced death, ATP luminescence, 48 h; percent of positive-control rescue, neutral wells zero; protection from apoptosis, % (no concentration beside the values); 300,000 tested, 0.8% active;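 active = Every replicate reaches about 75%, or at least half do and their mean reaches it too, limit read from the data; inconclusive = At least half of replicates reach the limit but their mean does not; inactive = Under half of replicates reach the limit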;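 also: 0% = cytokine-treated negative control wells and 100% = positive control rescue; higher means more ATP so stronger rescue from cytokine killing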
Shn3 inh set2 = inhibitors of Schnurri-3 3'UTR reporter in osteoblasts; Clone20 osteoblast Shn3 3'UTR firefly luciferase, 24 h; inhibition, % at 12.5 µM; 360,000 tested, 0.52% active;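 active = mean inhibition of at least 75% with every replicate also reaching 75%; inconclusive = mean inhibition at least 75% but some replicate below; inactive = mean inhibition below 75%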;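 also: 0% = median of neutral control wells and 100% = pilot-screen positive control compound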
697 NFkB inh = inhibitors of the PMA/ionomycin-induced NF-kB reporter in 697 B cells; 697 B-cell NF-kB luciferase reporter, 16 h; inhibition, % at 4 µM; 330,000 tested, 0.33% active; AID 435022; in the data active = inhibition above about 35%
Jurkat NFkB inh = lowers PMA/ionomycin-induced NF-kB signal in Jurkat cells; PMA/ionomycin-induced NF-kB luciferase reporter, luminescence; inhibition, % at 4 µM; 330,000 tested, 0.53% active; AID 435003; in the data active = inhibition above about 50%
Active calls of the source: *; ? = inconclusive; . = no result shown. Rows were chosen to be rich in hits. Some 2% of all compounds tested hit in one or more screens of this group.

SMILES	Calb FLC	Beta apoptosis	Shn3 inh set2	697 NFkB inh	Jurkat NFkB inh
O=C(Nc1cc(Sc2ccccn2)cc([N+](=O)[O-])c1)c1cccc(Cl)c1	113*	10	0	2	1
C/C(=N\Nc1nc(-c2ccccn2)nc2ccccc12)c1ccc(F)cc1	1	87*	-21	-9	19
CC(C)Oc1ccc(S(=O)(=O)N2CCCCC2)cc1NC(=O)CN1C(=O)NC(C)(C2CC2)C1=O (configuration not stated)	.	7	-2	6	1
C=CCOc1ccccc1CN1CCCCCC1	0	-4	3	-3	-2
COc1ccccc1N(CC(=O)N(C)Cc1ccccc1)S(=O)(=O)c1cccs1	.	-3	1	-3	-11
CC1(CCc2ccccc2)NC(=O)N(CC(=O)Nc2ccc3c(c2)OCCO3)C1=O (configuration not stated)	110*	-5	3	9	-4
CC1CCC/C=C/C(=O)c2c(O)cc(O)cc2CC(=O)O1 (configuration not stated)	1	23	87*	-106	18
Cc1c(N=O)c(-c2ccccc2)n(O)[n+]1[O-]	.	.	0	.	.
O=C(N/N=C\c1cn(-c2ccccc2)nc1-c1ccccc1)c1ccc(Br)o1	-1	110*	-16	1	-18
CCN(CC(=O)Nc1ccc(NC(C)=O)cc1)C(=O)CSCc1c(C)noc1C	4	3	-34	7	-2
CC(CCc1ccccc1)NC(=O)C1CCN(S(=O)(=O)c2ccc(F)cc2)CC1 (configuration not stated)	-8	.	11	3	10
O=[N+]([O-])c1ccc(N/N=C/c2sc(N3CCOCC3)nc2-c2ccccc2)c(S(=O)(=O)Nc2ccc(Cl)cc2)c1	-4	.	91*	.	.
O=C1NC(=O)/C(=C\c2ccc(Br)o2)S1	87*	5	10	1	-7
c1ccc(CN2CCN(c3ncccn3)CC2)cc1	12	2	17	3	9
Brc1ccc(N/N=C(/N=Nc2nn[nH]n2)c2ccccc2)cc1	124*	96*	70	-51	15
O=C(Nc1ccc(-c2ccc(N3CCCCC3)nn2)cc1)c1ccco1	25	11	-139	-103	-71
COCCSc1nnc(NC(=O)C2CC(=O)N(c3ccc(C)cc3)C2)s1 (configuration not stated)	99*	-7	18	-7	4
CC(=O)Nc1ccc(S(=O)(=O)NC2=C(N3CCN(C)CC3)C(=O)c3ccccc3C2=O)cc1	.	99*	14	-11	29
O=C(NNC(=O)c1ccccc1OCc1ccccc1)c1ccccc1F	.	5	-31	-36	-14
Nc1ccc(-c2nc3cc(N)ccc3o2)cc1	-11	-2	-33	-134	-104
O=C(c1ccccc1)c1c[nH]c(C(=O)NNc2ccccc2)c1	99*	12	11	31	20
Cn1c(O)c(N=NC(=S)Nc2ccccc2F)c2cc(S(=O)(=O)N3CCOCC3)ccc21	-16	.	72	.	.
CCCOc1ccc(CC(=O)N/N=C\c2ccc(F)cc2)cc1	1	0	14	-4	-14
CS(=O)(=O)c1ccc(C(=O)OCC(=O)NC23CC4CC(CC(C4)C2)C3)cc1[N+](=O)[O-]	-8	-44	68	10	-6
O=C(NCc1nc(-c2ccc(C(F)(F)F)cc2)no1)Nc1cc(Cl)cc(Cl)c1	-8	110*	57	25	12
SMILES	Calb FLC	Beta apoptosis	Shn3 inh set2	697 NFkB inh	Jurkat NFkB inh
S=c1[nH]nc(C2CCCCC2)n1/N=C/c1ccc(Br)s1	90*	4	-3	-26	-23
COc1ccc(Cl)cc1NC(=O)c1[nH]c(C)c(C(C)=O)c1C	4	1	-1	1	-1
C/C(=N/NC(=O)c1ccccc1O)c1ccc(N2C(=O)C3CCCCC3C2=O)cc1 (configuration not stated)	111*	-2	-55	-12	-1
O=C(NCCN1CCOCC1)c1ccc(NS(=O)(=O)c2cccc([N+](=O)[O-])c2)cc1	32	2	6	-4	-8
c1csc(CNc2ncnc3sccc23)c1	85*	80*	89*	13	44
COc1c(Br)cc([N+](=O)[O-])c(OC)c1C(=O)NC(=O)Nc1c(Cl)cccc1Cl	84*	.	13	18	11
CC(=O)n1c2ccccc2c2ccccc21	4	.	-17	11	10
COc1ccc(Br)cc1/C=C/C(=O)c1ccc(NC(C)=O)cc1	.	-13	97*	.	.
Cc1[nH]n(-c2ccc(Br)cc2)c(=O)c1/C=N/NC(=O)c1ccccc1	-3	104*	85	-46	-8
CCN(CC)c1ccc(/C=N/NC(=O)c2c(Cl)cnn2C)c(O)c1	4	95*	79	-3	32
CC(C)CC1C(=O)N(Cc2cn(CCC3OCCCO3)nn2)CCS(=O)(=O)N1Cc1ccc(-c2ccc(Cl)nc2)cc1 (configuration not stated)	.	.	-1	.	.
COc1ccccc1NS(=O)(=O)c1cc(C(=O)Nc2ccc(S(=O)(=O)Nc3onc(C)c3C)cc2)ccc1C	.	.	8	.	.
CCCCC1CCC(C(=O)N(CCC(C)C)c2c(N)n(CCCC)c(=O)[nH]c2=O)CC1 (configuration not stated)	.	.	0	.	.
Cc1ccc(C(=O)NNC(=O)CSc2nnc(C(C)C)n2C)cc1	3	0	-3	-9	-17
COc1ccc(NS(=O)(=O)c2ccc(O)c(NC(=O)c3ccc(S(=O)(=O)N4CCCCCC4)cc3)c2)cc1	25	-6	-6	-11	25
COC(=O)c1[nH]c2c(c1C)C(=O)CC(c1ccccc1)C2 (configuration not stated)	-12	39	1	-50	45
Cc1cc(C)nc(OC(=O)c2ccc(Cl)cc2Cl)n1	-4	85*	.	-26	-22
CCN(CC)CCNc1ncnc2c1sc1nc(N3CCOCC3)c3c(c12)CC(C)(C)SC3	12	103*	22	-26	17
Cc1ccccc1CNc1ccc(C(CC(N)=O)NC(=O)c2ccc(Br)cc2)cc1[N+](=O)[O-] (configuration not stated)	-8	91*	0	-25	-8
COCC(=O)OC1CCn2c1nc1c2C(=O)C(C)=C(NC(C)=O)C1=O (configuration not stated)	.	.	89*	.	.
COc1cc2ccccc2cc1C(=O)OCC(=O)c1c(N)n(C)c(=O)n(C)c1=O	.	0	2	32	-2
O=C(O)Cc1ccc2sc(-c3ccccc3)nc2c1	4	12	-22	-16	-13
O=C(COC(=O)C1CC1)NC(=O)c1ccccc1	.	-1	10	17	10
O=[N+]([O-])c1cccc(C=Nc2cccc3ccccc23)c1O	101*	6	4	-19	15
CC(=O)C1=C(c2ccc(Br)cc2)C(=O)c2ccccc2C1=O	71	107*	97*	.	.
COC(=O)c1c(C)n(-c2ccc(C)cc2)c2ccc(O)cc12	69	.	-4	-5	9
